An excerpt weighted towards active compounds, which were near 7.8% of everything screened.
LASV entry inh – qHTS for Inhibitors of binding or entry into cells for Lassa Virus; Lassa virus pseudotype entry inhibition, cell reporter; Potency, µM (highest dose often 37.9 µM), for the others: at the top dose activity change, negative = inhibition, actives largely listed as inhibitors; 300,000 tested, 1.2% active; calls by dose curve; tested in HEK293 cells; further: potency means the concentration at half of the fitted maximal effect; nearly all actives have a fitted effect of over 50% in size
VACV mCherry inh – qHTS for Stage-Specific Inhibitors of Vaccinia Orthopoxvirus: mCherry Reporter Primary qHTS | AID 720579, 2013 | Vaccinia virus mCherry reporter infection, fluorescence | 310,000 tested, 0.63% active | Potency, µM (highest dose often 36.5 µM), for the others: top-dose activity change, negative = inhibition, hits mostly inhibitors; calls by dose curve; tested in A549 cells; further: potency means the concentration at half of the fitted maximal effect; nearly all actives have a fitted effect of over 35% in size
HCMV inh – qHTS Assay for inhibitors of the human cytomegalovirus (HCMV); 410,000 tested, 4.5% active; activity change, negative = inhibition, % at 57.5 µM; HFF cells, HCMV-luciferase reporter, 72 h; stronger effect = lower value; AID 1259415, 2018; in the data active means activity change below about -60%; inconclusive means no clear call, values can overlap the other calls; inactive means above about -39%
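Steps: HFFs plated, 16 h 37C; compounds added; HCMV-luciferase added to MOI 1 PFU/cell; 72 h 37C; OneGlo reagent, 5 min room temperature; luminescence read, normalized to controls.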
HCV inh – qHTS Assay for Inhibitors of Hepatitis C Virus (HCV); Huh7.5.1 HCVcc-Cre infection, luciferase reporter, 44 h; Potency, µM (series often up to 41.8 µM), without a hit: at the highest dose activity change, negative = inhibition, actives largely listed as inhibitors; 340,000 tested, 3.4% active; AID 651820, 2012; active means well fitted inhibition curve with a large enough effect; inconclusive means small, poorly fitted or top-dose-only effect, or another doubt; inactive means no such curve, though single readings can be large or run the other way; further: potency means the concentration at half of the fitted maximal effect
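A cell-based infection assay in which seeded cells (1,000 per well) receive test compound after 4 h, are inoculated with HCVcc-Cre at approximately 0.5 moi, and are incubated 44 h before luminescence detection.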
Vaccinia Venus – qHTS for Stage-Specific Inhibitors of Vaccinia Orthopoxvirus: Venus Reporter Primary qHTS. Potency, µM (highest dose often 36.5 µM), for the others: top-dose activity change, negative = inhibition, actives largely listed as inhibitors. Vaccinia virus Venus reporter expression, fluorescence. 330,000 tested, 0.46% active. AID 720580, 2013; calls by dose curve; tested in A549 cells; further: potency means the concentration at half of the fitted maximal effect; nearly all actives have a fitted effect of over 30% in size
Marburg entry inh – qHTS for inhibitors of binding or entry into cells for Marburg Virus; 300,000 tested, 1.8% active; Potency, µM (top dose mostly 37.8 µM), for the others: top-dose activity change, negative = inhibition, hits mostly inhibitors; AID 540276, 2011; Marburg virus pseudotyped entry inhibition, cell reporter; calls by dose curve; tested in HEK293 cells; further: potency means the concentration at half of the fitted maximal effect
* hit, by the source's call; i = inactive; ? = inconclusive; . = no result given; ! = repeats disagree; [ ] = dose if it differs, or a comment. On the % scale 0 is the no-effect control and ±100 the full control effect.

SMILES	LASV entry inh	VACV mCherry inh	HCMV inh	HCV inh	Vaccinia Venus	Marburg entry inh
COC(CN(C(=O)CCl)C(C(=O)NC1CCCCC1)c1ccccc1C)OC (stereo not given)	?	13µM*	-97*	10µM*	11µM*	?
CC1=C(C(=O)N2CCOCC2)C(c2ccc(Br)cc2)NC(=S)N1c1ccccc1 (stereo not given)	15%	-8%	30	5%	-1%	9%[46.1 µM]
Cn1cccc1/C=N/n1c(-c2ccc(C(C)(C)C)cc2)n[nH]c1=S	10µM*	.	?	?	-12%	?
Cc1cccc(-n2c(-c3ccco3)nc3c(cnn3-c3ccccc3C)c2=O)c1	-15%[46.1 µM]	0%	-11	.	-12%	?
Cc1ccccc1NC(=O)C(Cc1ccccc1)N1Cc2ccccc2C1=O (stereo not given)	4%[46.1 µM]	i	?	.	-8%	.
O=C(CC1C(=O)N(Cc2ccccc2)C(=S)N1CCN1CCOCC1)Nc1ccc(F)cc1 (stereo not given)	1%	-18%	-69*	3%	-6%	6%[46.1 µM]
Cc1ccc(S(=O)(=O)c2nc(Nc3ccccc3N3CCOCC3)sc2Cl)cc1	0%	.	-34	10µM*	.	?
COc1ccc(-c2cn[nH]c2-c2ccc(OCc3ccc([N+](=O)[O-])cc3)cc2O)cc1OC	.	.	-96*	?	.	.
COc1cc(=O)n2c(c1C(=O)N(C)Cc1nonc1C)CCN(C(=O)c1ccc(C)c(C)c1)CC2	.	-9%	.	.	2%	.
Cc1cccc2sc(N(CCCN(C)C)C(=O)COc3ccccc3)nc12	17%[46.1 µM]	-10%	0	.	-12%	.
COc1ccccc1N=Nc1ccc(N)c(C)c1	?	?	38	?	-26%	7%
Cc1cc(C)nc(N2CCN(c3nnnn3-c3ccccc3)CC2)n1	2%	-2%	-12	-4%	-5%	-2%[46.1 µM]
CCC(Oc1ccccc1)C(=O)Nc1ccc(OCc2cc(=O)n3ccc(C)cc3n2)cc1 (stereo not given)	1%[46.1 µM]	-21%	12	.	-18%	.
O=C(NCCc1ccc(Cl)cc1)c1ccc(Cn2c(=O)[nH]c3ccccc3c2=O)cc1	-8%[46.1 µM]	-3%	24	.	?	.
COc1ccc(CCNC(=O)C2CCN(S(=O)(=O)c3cccs3)CC2)cc1OC	-7%[46.1 µM]	-14%	-96*	8%	5%	10%[46.1 µM]
Cc1[nH]n2c(=O)cc(-c3ccc(Cl)cc3)nc2c1-c1ccccc1	2.5µM*	8.9µM*	-107*	.	?	11µM*
COc1cccc(-c2cc(C(=O)NCCc3ccc(C)cc3)[nH]n2)c1	-23%[46.1 µM]	-7%	-4	.	0%	.
COCCCNC(NC(=O)c1ccc(Br)cc1)C(Cl)(Cl)Cl (stereo not given)	11%	-20%	-66*	11%	-16%	6%
COCC1=C(C(=O)OC)C(c2ccccc2)N(C(C)=O)C(=O)N1 (stereo not given)	.	.	.	.	.	1%[14.2 µM]
COc1ccccc1-c1nnc(C2CCN(C(=O)c3cccc(Cl)c3)CC2)o1	-19%[46.1 µM]	-4%	-92*	.	-8%	-23%[46.1 µM]
CCS(=O)(=O)c1ccc2oc(SCC(=O)NCCc3ccccc3)nc2c1	-23%	13µM*	31	7%	?	?
CN(C)c1ccc(Nc2ncnc3ccc(Br)cc23)cc1	.	.	-76*	-17%	.	.
COc1ccccc1NC(=O)Cn1nc(-c2ccc(C)cc2)c2c(c1=O)CCCC2	23%[46.1 µM]	-13%	3	.	-10%	-2%[46.1 µM]
Cc1ccc(NC(=O)c2ccc(NS(=O)(=O)c3cccc4cccnc34)cc2)cc1	?	?	.	10µM*	-27%	-22%[46.1 µM]
COc1ccccc1N1CCN(C(=O)c2ccc3[nH]c4c(c3c2)CC(C)CC4)CC1 (stereo not given)	?	-25%	19	11µM*	-10%	?
SMILES	LASV entry inh	VACV mCherry inh	HCMV inh	HCV inh	Vaccinia Venus	Marburg entry inh
CCCCNC(=O)CCn1nc(-c2ccc(C)cc2)c2ccccc2c1=O	.	.	-72*	-17%	.	.
Cc1nc(SCc2nc3ccccc3[nH]2)c2oc3ccccc3c2n1	-7%	.	-16	25µM*	-19%	?
Cc1nc(Sc2ccc(Cl)cc2)c(C#N)c(C)c1[N+](=O)[O-]	0%	?	-75*	-29%	-1%	0%[14.2 µM]
CCOC(=O)c1cc(-c2ccccc2)n(CCCC(=O)Nc2cccc(C)c2C)c1C	0%[46.1 µM]	-7%	0	.	-11%	.
CCOC(=O)N1CCc2[nH]c3ccc(C)cc3c2C1	?	i	-15	?	?	?
COc1ccc(N(C(=O)/C=C/C(=O)Nc2cc(C)on2)C(C(=O)NC2CCCC2)c2ccccc2C)cc1 (stereo not given)	?	?	-64*	?	?	9.2µM*
O=C(Nc1cccn(Cc2c(Cl)cccc2Cl)c1=O)C1CC1	-19%	i	?	-9%	-3%	8%[46.1 µM]
CCc1cccc(C)c1NC(=O)Nc1csc2c1CCCC2	.	-20%	3	.	-22%	0%[46.1 µM]
N=C1C(c2nc3ccccc3s2)=C(O)CN1C1CCCCC1	.	.	-4	10%	.	.
C=C(CCN1C=C(C(C)=O)C(c2ccccc2)NC1=O)c1ccc(OC)cc1 (stereo not given)	.	.	.	.	.	12%[14.2 µM]
COCCNC(=O)CSc1c2c(nc3cc(Cl)ccc13)CCCC2	?	10%	5	.	-2%	?
COc1ccc(-c2[nH]ncc2-c2csc(C)n2)c(O)c1	.	.	?	1%	.	.
Cc1cc(C)c(-c2cc([C@H](C)ON=C[C@@H](C)[C@H](OCc3ccccc3)C(C)C)on2)c(C)c1	.	.	.	.	.	6%[14.2 µM]
COc1cc2c(cc1OC)C(c1cc(Br)ccc1F)N(C(=O)CCl)CC2 (stereo not given)	.	?	-93*	?	?	-4%
CC(C)N1CCc2c(sc(NC(=O)c3cc(-c4cccs4)nc4ccccc34)c2C(N)=O)C1	?	?	.	10µM*	?	?
CCN(CC)S(=O)(=O)c1cc(C(=O)Nc2ccc(Cl)cn2)ccc1C	?	.	41	16µM*	?	?
NC[C@H](O)c1ccc(O)c(O)c1	?	-14%	-28	1%	-4%	14µM*!
O=C(O)c1ccc(N=Cc2c(O)[nH]c(=O)[nH]c2=O)cc1	-1%	-5%	-76*	4%	-3%	15%
CCCN1CNc2c(c(=O)[nH]c(=S)n2CCc2ccc(C)cc2)C1	.	i	.	.	-6%	.
O=C(NCCCN1CCCC1)C1CCN(C(=O)c2cc3sccc3n2Cc2ccc(F)cc2)CC1	27%	-26%	.	25µM*	-22%	?
CCN(c1ccccc1)S(=O)(=O)c1c(-c2ccc(C)cc2)csc1C(=O)OC	?	-6%	-67*	.	-6%	.
